PNC assembly inh: inhibitors of perinucleolar compartment assembly | 3.1% of 140,000 active | AID 2417 | activity change (PNC), negative = inhibition, % at 10 µM | PC3M PTB-GFP, PNC prevalence imaging, 16 h; stronger effect = lower value;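 active means readout at or below -70, meaning at least 70% loss of cells showing the perinucleolar compartment, a nuclear body marking cancer cells; inconclusive means readout between -30 and a set limit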;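 further: plate controls were DMSO wells for no effect and camptothecin positive control wells for full effect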
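Read-out is percentage of cells bearing a perinucleolar compartment, from automated 20x imaging of fixed, Hoechst-stained PC3M PTB-GFP cells. Cells were seeded 4 h, then exposed 16 h to compound (23 nl of library stock) in duplicate plates.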
12-hLO inh: 12-hLO (ALOX12) enzyme inhibition | 0.12% of 150,000 active | Potency, µM (titrated, usually from 57.1 µM), without a hit: at the top dose activity change, negative = inhibition, hits mostly inhibitors | P18054 | purified 12-hLO, xylenol orange hydroperoxide absorbance; active means well fitted inhibition curve with a large enough effect; inconclusive means small, poorly fitted or top-dose-only effect; further: potency means the concentration at half of the fitted maximal effect; nearly all actives have a fitted effect of over 55% in size
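Purified human 12hLO (150 nM), preincubated 15 min with compound, then 40 uM arachidonic acid for 30 min, room temperature, Hepes pH 7.0 with 0.01% Triton X-100. Hydroperoxide detected by ferrous iron/xylenol orange; 573/405 nm absorbance ratio gives reaction progress.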
Lamin A splicing: modulators of lamin A splicing; HeLa LMNA splicing GFP/RFP minigene ratio, 48 h; Potency, µM (doses to about 46.1 µM), inactives show at the top dose ratio change, negative = inhibition, most hits filed as inhibitors; 0.01% of 200,000 active; AID 1487; active means well fitted inhibition curve with a large enough effect in the signal ratio, with a control signal flat, not every such curve was filed as active; inconclusive means small, poorly fitted or top-dose-only effect, or effect the other way, or a change in a side signal; the % refers to the signal ratio; further: potency means the concentration at half of the fitted maximal effect
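S3 HeLa stable clones carrying a lamin A-EGFP splicing minigene plus DsRed2 were seeded at 600 cells/well in Opti-MEM with 2% FBS, pin-dosed and incubated 48 h at 37°C. Acumen cytometry (488 nm) gave the GFP/RFP total-intensity ratio.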
HPGD block: HPGD (human) dehydrogenase inhibition | P15428 | purified HPGD, NADH fluorescence kinetic, PGE2 substrate | Potency, µM, without a hit: top-dose activity change, negative = inhibition, actives largely listed as inhibitors | 4.3% of 150,000 active | AID 894; further: potency means the concentration at half of the fitted maximal effect
Target sequence (P15428 whole entry, looked up): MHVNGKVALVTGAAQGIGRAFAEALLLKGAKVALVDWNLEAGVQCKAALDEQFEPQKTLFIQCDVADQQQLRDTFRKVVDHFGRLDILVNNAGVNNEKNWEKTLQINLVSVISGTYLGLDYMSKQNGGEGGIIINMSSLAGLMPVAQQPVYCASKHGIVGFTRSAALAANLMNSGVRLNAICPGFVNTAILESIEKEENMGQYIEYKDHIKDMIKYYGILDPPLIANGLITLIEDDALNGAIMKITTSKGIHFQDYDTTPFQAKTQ
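20 nM HPGD preincubated 15 min at room temperature with compound in 50 mM Tris-HCl pH 8, 0.01% Tween 20. Started with 1 mM NAD+ and 30 uM prostaglandin E2; NADH fluorescence (360/450 nm) read 5 times over 30-s intervals, last minus first.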
ALDH1A1 inh: ALDH1A1 (human) enzyme inhibition; AID 1030; 7.3% of 220,000 active; Purified ALDH1A1, NADH fluorescence, propionaldehyde substrate; P00352; Potency, µM (titrated, usually from 75.3 µM), for inactives: at the top dose activity, negative = inhibition, hits mostly inhibitors;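 further: potency means the concentration at half of the fitted maximal effect; plate controls were no enzyme wells and a reference inhibitor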
* = called active by the depositor; ? = inconclusive; / = not tested or not shown; [ ] = dose if it differs, or a comment. Compounds with a hit are over-represented: about 10% of the library has one in this group of screens. Unless noted, the call rests on the fitted dose curve; in most records, active means well fitted inhibition curve with a large enough effect (not every such curve was filed as active); inconclusive means small, poorly fitted or top-dose-only effect, or another doubt; inactive means no such curve, though single readings can be large or run the other way. Unless noted, on the % scale 0 is the no-effect control and ±100 the full control effect.

SMILES	PNC assembly inh	12-hLO inh	Lamin A splicing	HPGD block	ALDH1A1 inh
CC(C)COc1ccc(C(=O)NCc2ccco2)cc1	?	2%	-9%	16µM*	?
COCCN1C(=O)C(O)=C(C(C)=O)C1c1ccc(F)cc1 (stereo not drawn)	-17	-2%	2%	?	14µM*
Cc1noc(C)c1-c1cncnc1NCc1ccccc1	/	/	-14%	/	?
COc1cc2[nH]c(=S)n(CCN3CCOCC3)c(=O)c2cc1OC	-2	2%	-22%	-21%	-15%
Cc1cc(C)cc(NC(=O)c2ccc(CSc3nnc(C)s3)cc2)c1	21	6%	5%[0.0737 µM]	-19%	-3%
Cc1cn2c(=O)cc(COC(=O)COc3ccc(F)cc3)nc2s1	/	/	-15%[46 µM]	/	/
O=C1NC(=Nc2ccccc2)S/C1=C/c1cccs1	/	/	0%[9.22 µM]	/	5%
CCCCOC(=O)Nc1ccc(C(C)C)cc1	0	-1%	-3%	13µM*	2%
COc1cccc(NC(=O)N(CCC(C)C)C2CCN(C(C)C)CC2)c1	/	/	-10%[46 µM]	/	/
COc1cccc(NC(=O)c2cnn(-c3ccccc3)c2-n2cccc2)c1	/	/	8%[46 µM]	/	/
CC1(C)Cc2nc3sc4c(=O)n(CC(=O)NCc5ccccc5)cnc4c3cc2CO1	7	-4%	?	?	?
CCOC(=O)OCC1OC(C#CC(C)(C)C)C=CC1OC(=O)OCC (stereo not drawn)	/	/	/	/	23%[13.5 µM]
CCCCCCC#CC1C=CC(OC(C)=O)C(COC(C)=O)O1 (stereo not drawn)	/	/	/	/	3.2µM*
O=C(CSCc1ccccc1)N/N=C/c1ccc(OCC(=O)N2CCCCC2)cc1	-2	-2%	-25%	-25%	-17%
CCc1cc2c(N[C@@H](Cc3c[nH]c4ccccc34)C(=O)O)ncnc2s1	-25	-3%	-11%	-13%	1%
CCOC(=O)CSc1nc2cc3c(cc2c(=O)n1CCCC(=O)NCCc1ccc(OC)c(OC)c1)OCO3	/	/	8%[46 µM]	/	/
CCOC(=O)C[n+]1c(C)sc2ccc(OC)cc21	-29	-24%	14%	20µM*	6.3µM*
Cc1ccc(N2C(=O)C3ON(c4ccccc4)C(c4ccncc4)C3C2=O)cc1 (stereo not drawn)	-30	2%	4%	-27%	2.5µM*
Cc1nn(-c2ccccc2)c(Cl)c1C(=O)N1CCN(c2ncnc3c2cnn3-c2ccccc2)CC1	-12	3%	?	?	14µM*
N#CC1=C(N)NC(SCc2ccc(Cl)cc2)=C(C#N)C12CCCCC2	-27	-24%	?	-25%	13µM*
O=C(CNC(=O)c1ccco1)OCC(=O)c1cccc2ccccc12	26	-6%	9%	-17%	22µM*
Cc1[nH]n(-c2ccc(F)cc2)c(=O)c1/C=N/c1sc2c(c1C#N)CCCC2	57	-2%	10%	-17%	?
COC(=O)C1=C(C)Nc2nnnn2C1c1ccccc1Cl (stereo not drawn)	?	4%	-9%	-9%	2.5µM*
Cc1ccc(C(=O)O/N=C\c2ccc(N3CCCCC3)c([N+](=O)[O-])c2)cc1	?	6%	4%	-16%	1.4µM*
COCCNC(=O)c1cc2cc(Cl)cc(Cl)c2oc1=O	/	/	13%[46 µM]	/	25µM*
SMILES	PNC assembly inh	12-hLO inh	Lamin A splicing	HPGD block	ALDH1A1 inh
O=C(COC(=O)/C=C/c1cccc(Cl)c1)NCCC1=CCCCC1	?	2%	-16%	1%	13%
CCOC(=O)N1CCN(C2CC(=O)N(c3ccc(Cl)c(Cl)c3)C2=O)CC1 (stereo not drawn)	-100*	5%	-16%	?	14µM*
CC(=O)n1cc([C@H]2C=C(C(=O)NCc3ccccc3)O[C@@H](OCc3ccc(CO)cc3)C2)c2ccccc21	/	/	/	/	16µM*
Cn1cnnc1SC1CCCCC1NS(=O)(=O)c1ccc(Cl)cc1 (stereo not drawn)	121	-3%	-18%	-3%	13µM*
O=C(NCc1nnc(SCC(=O)N2CCCC2)o1)c1c(F)cccc1Cl	28	-1%	0%	-4%	2%
CCOC(=O)c1c(C)[nH]c(C)c1S(=O)(=O)N1CCN(c2cccc(C(F)(F)F)c2)CC1	/	/	-5%[46 µM]	/	/
COc1ccc(C(=O)/C=C/c2ccc(N3CCCCC3)c([N+](=O)[O-])c2)c(OC)c1	-27	0%	?	-24%	20µM*
CCOc1ccccc1NC(=O)CN1C(=O)COc2ccc(S(=O)(=O)NC3CCCC3)cc21	/	/	-9%[46 µM]	/	/

Bioassay records (PubChem BioAssay)
